Assay results: paper PMC9911399, “Two distinct binding modes provide the RNA-binding protein RbFox with extraordinary sequence specificity”
Substitutions are numbered along the chain they refer to; changes in the protein carry UniProt numbers. In all, about 16,000 sequences were measured (“ka relative to ugcaugu”: median about 0.0091, highest 2% from about 0.032 on). What follows is part of a selection rich in the highest values, with near analogues and random picks from the rest.

T1: RBFOX1 RRM (Homo sapiens, UniProt Q9NWB1 109-208)
T1 sequence: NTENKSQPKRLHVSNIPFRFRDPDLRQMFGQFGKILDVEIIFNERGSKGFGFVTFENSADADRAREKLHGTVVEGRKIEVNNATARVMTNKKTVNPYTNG

B1: GGGUACA (DNA:RNA)
RNA: GGGAGACCGGAAUUCAGAUUGUCCGGGUACAUUAAAUCCCGUCGUAGCCACCA
DNA 1: CAATCTGAATTCCGGTCTCCC
DNA 2: TGGTGGCTACGACGGGATT
B2: GUUCUUU (DNA:RNA)
RNA: B1 RNA with G26U, G27U, U28C, A29U, C30U, A31U
DNA 1: CAATCTGAATTCCGGTCTCCC
DNA 2: TGGTGGCTACGACGGGATT
B3: UCUUAUA (DNA:RNA)
RNA: B1 RNA with G25U, G26C, G27U, C30U
DNA 1: CAATCTGAATTCCGGTCTCCC
DNA 2: TGGTGGCTACGACGGGATT
B4: UAGUUAU (DNA:RNA)
RNA: B1 RNA with G25U, G26A, A29U, C30A, A31U
DNA 1: CAATCTGAATTCCGGTCTCCC
DNA 2: TGGTGGCTACGACGGGATT
B5: CCUCUCC (DNA:RNA)
RNA: B1 RNA with G25C, G26C, G27U, U28C, A29U, A31C
DNA 1: CAATCTGAATTCCGGTCTCCC
DNA 2: TGGTGGCTACGACGGGATT
B6: AUAACCC (DNA:RNA)
RNA: B1 RNA with G25A, G26U, G27A, U28A, A29C, A31C
DNA 1: CAATCTGAATTCCGGTCTCCC
DNA 2: TGGTGGCTACGACGGGATT
B7: GGCGCUG (DNA:RNA)
RNA: B1 RNA with G27C, U28G, A29C, C30U, A31G
DNA 1: CAATCTGAATTCCGGTCTCCC
DNA 2: TGGTGGCTACGACGGGATT
B8: GGUGUCA (DNA:RNA)
RNA: B1 RNA with G27U, U28G, A29U
DNA 1: CAATCTGAATTCCGGTCTCCC
DNA 2: TGGTGGCTACGACGGGATT
B9: AAACCAG (DNA:RNA)
RNA: GGGAGACCGGAAUUCAGAUUGUCCAAACCAGUUAAAUCCCGUCGUAGCCACCA
DNA 1: CAATCTGAATTCCGGTCTCCC
DNA 2: TGGTGGCTACGACGGGATT
B10: AACUAGA (DNA:RNA)
RNA: B1 RNA with G25A, G26A, G27C, C30G
DNA 1: CAATCTGAATTCCGGTCTCCC
DNA 2: TGGTGGCTACGACGGGATT
B11: AUUUUUU (DNA:RNA)
RNA: B9 RNA with A26U, A27U, C28U, C29U, A30U, G31U
DNA 1: CAATCTGAATTCCGGTCTCCC
DNA 2: TGGTGGCTACGACGGGATT
B12: CGGAGUG (DNA:RNA)
RNA: B1 RNA with G25C, U28A, A29G, C30U, A31G
DNA 1: CAATCTGAATTCCGGTCTCCC
DNA 2: TGGTGGCTACGACGGGATT
B13: GGGAGUG (DNA:RNA)
RNA: B1 RNA with U28A, A29G, C30U, A31G
DNA 1: CAATCTGAATTCCGGTCTCCC
DNA 2: TGGTGGCTACGACGGGATT
B14: GGAAUUC (DNA:RNA)
RNA: B1 RNA with G27A, U28A, A29U, C30U, A31C
DNA 1: CAATCTGAATTCCGGTCTCCC
DNA 2: TGGTGGCTACGACGGGATT
B15: CGGAUUC (DNA:RNA)
RNA: B1 RNA with G25C, U28A, A29U, C30U, A31C
DNA 1: CAATCTGAATTCCGGTCTCCC
DNA 2: TGGTGGCTACGACGGGATT
B16: GGGAUUC (DNA:RNA)
RNA: B1 RNA with U28A, A29U, C30U, A31C
DNA 1: CAATCTGAATTCCGGTCTCCC
DNA 2: TGGTGGCTACGACGGGATT
B17: GGAGUGU (DNA:RNA)
RNA: B1 RNA with G27A, U28G, A29U, C30G, A31U
DNA 1: CAATCTGAATTCCGGTCTCCC
DNA 2: TGGTGGCTACGACGGGATT
B18: AGUAUUG (DNA:RNA)
RNA: B9 RNA with A26G, A27U, C28A, C29U, A30U
DNA 1: CAATCTGAATTCCGGTCTCCC
DNA 2: TGGTGGCTACGACGGGATT
B19: GCGUCGG (DNA:RNA)
RNA: B1 RNA with G26C, A29C, C30G, A31G
DNA 1: CAATCTGAATTCCGGTCTCCC
DNA 2: TGGTGGCTACGACGGGATT
B20: CGGCUAU (DNA:RNA)
RNA: B9 RNA with A25C, A26G, A27G, C29U, G31U
DNA 1: CAATCTGAATTCCGGTCTCCC
DNA 2: TGGTGGCTACGACGGGATT
B21: AAACACU (DNA:RNA)
RNA: B9 RNA with C29A, A30C, G31U
DNA 1: CAATCTGAATTCCGGTCTCCC
DNA 2: TGGTGGCTACGACGGGATT
B22: GCGCAGU (DNA:RNA)
RNA: B1 RNA with G26C, U28C, C30G, A31U
DNA 1: CAATCTGAATTCCGGTCTCCC
DNA 2: TGGTGGCTACGACGGGATT
B23: GUUGUGG (DNA:RNA)
RNA: B9 RNA with A25G, A26U, A27U, C28G, C29U, A30G
DNA 1: CAATCTGAATTCCGGTCTCCC
DNA 2: TGGTGGCTACGACGGGATT
B24: GUUAACG (DNA:RNA)
RNA: B1 RNA with G26U, G27U, U28A, A31G
DNA 1: CAATCTGAATTCCGGTCTCCC
DNA 2: TGGTGGCTACGACGGGATT
B25: GAGAACG (DNA:RNA)
RNA: B1 RNA with G26A, U28A, A31G
DNA 1: CAATCTGAATTCCGGTCTCCC
DNA 2: TGGTGGCTACGACGGGATT
B26: GGAACGU (DNA:RNA)
RNA: B9 RNA with A25G, A26G, C28A, A30G, G31U
DNA 1: CAATCTGAATTCCGGTCTCCC
DNA 2: TGGTGGCTACGACGGGATT
B27: UGGACCG (DNA:RNA)
RNA: B1 RNA with G25U, U28A, A29C, A31G
DNA 1: CAATCTGAATTCCGGTCTCCC
DNA 2: TGGTGGCTACGACGGGATT
B28: GGGAACG (DNA:RNA)
RNA: B1 RNA with U28A, A31G
DNA 1: CAATCTGAATTCCGGTCTCCC
DNA 2: TGGTGGCTACGACGGGATT
B29: CCGAACG (DNA:RNA)
RNA: B1 RNA with G25C, G26C, U28A, A31G
DNA 1: CAATCTGAATTCCGGTCTCCC
DNA 2: TGGTGGCTACGACGGGATT
B30: GUGAACG (DNA:RNA)
RNA: B1 RNA with G26U, U28A, A31G
DNA 1: CAATCTGAATTCCGGTCTCCC
DNA 2: TGGTGGCTACGACGGGATT
B31: UGGAACG (DNA:RNA)
RNA: B1 RNA with G25U, U28A, A31G
DNA 1: CAATCTGAATTCCGGTCTCCC
DNA 2: TGGTGGCTACGACGGGATT
B32: CGGAACG (DNA:RNA)
RNA: B1 RNA with G25C, U28A, A31G
DNA 1: CAATCTGAATTCCGGTCTCCC
DNA 2: TGGTGGCTACGACGGGATT

Biological target: T1, RBFOX1 RRM
Test: EMSA; HiTS-Eq, 1 nM pool, 10 min; buffer printed only for the single-RNA assays: 10 mM Tris pH 7.5, 150 mM NaCl, 3.4 mM EDTA, 0.001% NP-40, 30 C
Details: tags: His6 N-terminal (pET28a); label: 5' 32P
Procedure, shortened: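 Purified wild-type or mutant RbFox RRM at increasing concentrations was equilibrated with 1 nM of 5′-radiolabelled RNA carrying 7 randomized nucleotides for 10 min in 50 µL. Unbound RNA was separated by 8% native PAGE and sequenced. Relative association constants came from read-count changes of each RNA species compared with the control reaction, normalised to the cognate motif.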

Row | Binder | binding signal
1 | B1 | 0.0112 KA relative to UGCAUGU
2 | B2 | 0.0158 KA relative to UGCAUGU
3 | B3 | 0.00158 KA relative to UGCAUGU
4 | B4 | 0.00794 KA relative to UGCAUGU
5 | B5 | 0.00489 KA relative to UGCAUGU
6 | B6 | 0.00143 KA relative to UGCAUGU
7 | B7 | 0.0174 KA relative to UGCAUGU
8 | B8 | 0.00539 KA relative to UGCAUGU
9 | B9 | 0.000872 KA relative to UGCAUGU
10 | B10 | 0.00203 KA relative to UGCAUGU
11 | B11 | 0.007 KA relative to UGCAUGU
12 | B12 | 0.0283 KA relative to UGCAUGU
13 | B13 | 0.0333 KA relative to UGCAUGU
14 | B14 | 0.018 KA relative to UGCAUGU
15 | B15 | 0.0273 KA relative to UGCAUGU
16 | B16 | 0.044 KA relative to UGCAUGU

Row | Binder | binding signal
17 | B17 | 0.0229 KA relative to UGCAUGU
18 | B18 | 0.0121 KA relative to UGCAUGU
19 | B19 | 0.0208 KA relative to UGCAUGU
20 | B20 | 0.0107 KA relative to UGCAUGU
21 | B21 | 0.00096 KA relative to UGCAUGU
22 | B22 | 0.0136 KA relative to UGCAUGU
23 | B23 | 0.0184 KA relative to UGCAUGU
24 | B24 | 0.0101 KA relative to UGCAUGU
25 | B25 | 0.0165 KA relative to UGCAUGU
26 | B26 | 0.0248 KA relative to UGCAUGU
27 | B27 | 0.0269 KA relative to UGCAUGU
28 | B28 | 0.0367 KA relative to UGCAUGU
29 | B29 | 0.0118 KA relative to UGCAUGU
30 | B30 | 0.0163 KA relative to UGCAUGU
31 | B31 | 0.0367 KA relative to UGCAUGU
32 | B32 | 0.0344 KA relative to UGCAUGU
